Laboratory results as given in PubChem BioAssay (Tox21).
Results filed as inconclusive are left out. Calls of active or inactive are those of the source. Unless noted, the call rests on the fitted dose curve; in most records, active means well fitted curve in the direction sought with a large enough effect in the repeat runs; inconclusive means weak or mixed curves; inactive means no such curve, though single readings can be large; an effect the other way counts as inactive or inconclusive.

What was measured:
[1] = qHTS assay for small molecule agonists of the p53 signaling pathway (AID 651631; calls by dose curve; further: nearly all actives have a fitted effect of over 15% in size)
Procedure, shortened: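 Testing took place in human colorectal HCT-116 cells with stable p53RE-driven beta-lactamase. After 16 h of compound exposure at 37 °C, a FRET substrate was added and fluorescence recorded 2 h later.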

[2] = qHTS assay for small molecules that induce genotoxicity in human embryonic kidney cells expressing luciferase-tagged ATAD5 (AID 651632); further: nearly all actives have a fitted effect of over 15% in size
Procedure, shortened: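 HEK293T cells carrying luciferase-tagged ATAD5 were given compound or DMSO vehicle and incubated 16 hr at 37C, 5% CO2. Luciferase activity was read after 30 min at room temperature with Amplite; a rise signals genotoxic stress.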

[3] = qHTS assay for small molecule agonists of the p53 signaling pathway - cell viability (AID 651633; calls by dose curve; further: series mostly up to about 83 µM; nearly all actives have a fitted effect of over 30% in size)
Procedure, shortened: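 Viability counter-read: CellTiter-Glo luminescence (30 min, room temperature) in the same p53RE-bla plates. These plates had been exposed to compounds for 16 h at 37 C.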

[4] = qHTS assay for small molecule disruptors of the mitochondrial membrane potential - cell viability (AID 720634; calls by dose curve;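 further: human HepG2 liver cancer cells; series mostly up to about 83 µM; nearly all actives have a fitted effect of over 20% in size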)
Procedure, shortened: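 HepG2 cells, 2,000 per well, attached overnight, then treated 1 hr at 37 C, 5% CO2. Viability read as ATP by CellTiter-Glo luminescence after 30 min at room temperature. Read in the same wells as the m-MPI membrane-potential dye assay.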

[5] = qHTS assay for small molecule disruptors of the mitochondrial membrane potential (AID 720635)
Procedure, shortened: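 Mitochondrial membrane potential tracked with Mito-MPS dye, red aggregates (ex 540/em 590 nm) against green monomers (ex 490/em 535 nm). Compound treatment 1 hr at 37C, dye 30 min in HepG2.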

[6] = qHTS assay to test for compound auto fluorescence at 535 nm (green) in HepG2 cells (AID 720675)
[7] = qHTS assay to test for compound auto fluorescence at 460 nm (blue) in HEK293 cells (AID 720678)
Procedure, shortened: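 Auto fluorescence in the blue band was quantified as triamterene equivalency. HEK293 cells were seeded at 2,000/well, dosed after a 4-5 hr attachment, and kept overnight at 37C before the 405/460 nm reading.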

[8] = qHTS assay to test for compound auto fluorescence at 590 nm (red) in HEK293 cells (AID 720679)
Procedure, shortened: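 Autofluorescence equivalency to Rose Bengal sodium, 540/590nm, in HEK293 cells exposed overnight to 23 nL compound per well.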

[9] = qHTS assay to test for compound auto fluorescence at 535 nm (green) in HEK293 cells (AID 720680)
[10] = qHTS assay to test for compound auto fluorescence at 460 nm (blue) in HEK293 cell free culture (AID 720681)
Procedure, shortened: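 Blue fluorescence (Ex 405/Em 460 nm, triamterene-equivalent) was read immediately after pin transfer of compound or DMSO into medium (DMEM, 10% FBS) without cells.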

[11] = qHTS assay to test for compound auto fluorescence at 535 nm (green) in HEK293 cell free culture (AID 720682)
Procedure, shortened: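 DMEM + 10% FBS, cell-free; cpd or DMSO pinned in; Ex485/Em535 read; output as fluorescein-equivalent signal.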

[12] = qHTS assay to test for compound auto fluorescence at 590 nm (red) in HEK293 cell free culture (AID 720683)
Procedure, shortened: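 Red-channel autofluorescence of compounds in culture medium (DMEM, 10% FBS), no cells, measured at 540/590 nm. Rose Bengal sodium is the reference fluorophore for equivalence.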

[13] = qHTS assay to test for compound auto fluorescence at 590 nm (red) in HepG2 cell free culture (AID 720684)
Procedure, shortened: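 Plate contents were MEM with 10% FBS plus test compound or DMSO, no cells. Fluorescence was recorded with 540 nm excitation and 590 nm emission.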

[14] = qHTS assay to test for compound auto fluorescence at 460 nm (blue) in HepG2 cell free culture (AID 720685)
Procedure, shortened: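 Compound (23 nL) or DMSO pinned into cell-free MEM with 10% FBS; blue fluorescence read at 405/460 nm excitation/emission, expressed as auto-fluorescence equivalency to triamterene.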

[15] = qHTS assay to test for compound auto fluorescence at 535 nm (green) in HepG2 cell free culture (AID 720686)
[16] = qHTS assay to test for compound auto fluorescence at 460 nm (blue) in HepG2 cells (AID 720687)
Procedure, shortened: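 Blue-channel autofluorescence (Ex/Em 405/460 nm, triamterene-equivalent) was measured after 1 hr compound exposure at 37 C, 5% CO2. Cells were HepG2, plated overnight at 37 C in MEM plus 10% FBS.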

[17] = qHTS assay to test for compound auto fluorescence at 590 nm (red) in HepG2 cells (AID 720674)
Procedure, shortened: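 Red autofluorescence (Ex/Em 540/590 nm, Rose Bengal sodium equivalents) was measured in HepG2 cells, 2,000 per well in MEM plus 10% FBS, plated overnight at 37 C. Readings were taken 1 hr after adding 23 nL compound or DMSO, at 37 C and 5% CO2.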

[18] = target: Glucocorticoid receptor (Homo sapiens) (UniProt P04150); assay: qHTS assay to identify small molecule agonists of the glucocorticoid receptor (GR) signaling pathway (AID 720691; active means well fitted activation curve with a large enough effect in the signal ratio in the repeat runs, not every such curve was filed as active; the % refers to the signal ratio)
Chain of Glucocorticoid receptor (Homo sapiens) (P04150 whole entry, looked up): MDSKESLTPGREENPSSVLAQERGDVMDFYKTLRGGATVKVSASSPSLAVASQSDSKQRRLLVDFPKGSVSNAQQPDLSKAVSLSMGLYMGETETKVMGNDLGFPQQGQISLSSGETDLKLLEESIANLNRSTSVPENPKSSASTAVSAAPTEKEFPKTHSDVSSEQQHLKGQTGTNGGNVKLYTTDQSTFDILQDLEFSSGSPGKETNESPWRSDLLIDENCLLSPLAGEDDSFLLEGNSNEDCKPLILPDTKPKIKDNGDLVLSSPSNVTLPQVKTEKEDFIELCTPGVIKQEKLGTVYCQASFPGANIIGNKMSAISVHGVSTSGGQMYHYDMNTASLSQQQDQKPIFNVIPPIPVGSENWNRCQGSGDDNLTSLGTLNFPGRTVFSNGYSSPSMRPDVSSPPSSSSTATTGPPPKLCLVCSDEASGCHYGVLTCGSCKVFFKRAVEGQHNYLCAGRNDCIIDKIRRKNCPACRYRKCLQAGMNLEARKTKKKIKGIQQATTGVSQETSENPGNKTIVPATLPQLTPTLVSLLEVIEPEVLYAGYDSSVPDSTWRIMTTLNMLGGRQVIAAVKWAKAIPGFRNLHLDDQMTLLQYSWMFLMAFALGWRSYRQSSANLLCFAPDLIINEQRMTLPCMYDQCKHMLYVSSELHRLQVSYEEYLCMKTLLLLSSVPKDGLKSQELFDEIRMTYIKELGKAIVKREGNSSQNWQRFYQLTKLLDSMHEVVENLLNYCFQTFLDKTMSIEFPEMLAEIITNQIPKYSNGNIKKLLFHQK
Procedure, shortened: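 GR-bla HeLa cells carrying a GRE-driven beta-lactamase reporter, exposed to compounds for 18 h at 37 C. Reporter activation read as fluorescence after 2 h with LiveBLAzer B/G FRET substrate at room temperature.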

[19] = target: Glucocorticoid receptor (Homo sapiens) (UniProt P04150); assay: qHTS assay to identify small molecule antagonists of the glucocorticoid receptor (GR) signaling pathway (AID 720692; active means well fitted inhibition curve with a large enough effect in the signal ratio in the repeat runs, not every such curve was filed as active; the % refers to the signal ratio)
Procedure, shortened: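 GR-bla HeLa cells carrying a GRE-driven beta-lactamase reporter received compound after 4 h plating, then dexamethasone (5 nM final). After 18 h at 37C, the FRET substrate was loaded for 2 h at room temperature and fluorescence read.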

[20] = qHTS assay for small molecules that induce genotoxicity in human embryonic kidney cells expressing luciferase-tagged ATAD5 - cell viability (AID 651634; calls by dose curve; further: nearly all actives have a fitted effect of over 25% in size)
Procedure, shortened: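 HEK293T cells carrying luciferase-tagged ATAD5, 2,000 cells/well, exposed to compound for 15.5 hr at 37C. Viability read as live-cell protease activity by CellTiter-Fluor fluorescence after 30 min at 37C.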
On the % scale 0 is the no-effect control and ±100 the full control effect.

CN1[C@@H]2CC[C@H]1CC(OC(=O)C(O)c1ccccc1)C2 (stereo not given in full)
inactive: Potency [1] | Potency [2] | Potency [3] | outcome [4] | Potency [5] | outcome [6] | outcome [7] | outcome [8] | outcome [9] | outcome [10] | outcome [11] | outcome [12] | outcome [13] | outcome [14] | outcome [15] | outcome [16]

CNCCO
inactive: Potency [1] | Potency [2] | Potency [3] | outcome [4] | Potency [5] | outcome [17] | outcome [6] | outcome [8] | outcome [9] | outcome [10] | outcome [11] | outcome [12] | outcome [13] | outcome [14] | outcome [16]

CC1=NN(c2cc(S(=O)(=O)O)ccc2Cl)C(=O)C1N=Nc1ccccc1 (stereo not given)
inactive: Potency [1] | Potency [2] | Potency [3] | outcome [4] | outcome [17] | outcome [6] | outcome [7] | outcome [8] | outcome [9] | outcome [10] | outcome [11] | outcome [12] | outcome [13] | outcome [14] | outcome [15] | outcome [16] | Potency [18] | Potency [19]

CCCCOCCOC(=O)COc1cc(Cl)c(Cl)cc1Cl
inactive: Potency [1] | Potency [2] | Potency [3] | outcome [4] | outcome [17] | outcome [6] | outcome [8] | outcome [9] | outcome [10] | outcome [11] | outcome [12] | outcome [13] | outcome [14] | outcome [15] | outcome [16] | Potency [18] | Potency [19]

CC(C)COC(=O)c1ccc(N)cc1
inactive: Potency [1] | Potency [3] | Potency [20] | outcome [4] | outcome [17] | outcome [7] | outcome [8] | outcome [9] | outcome [10] | outcome [11] | outcome [12] | outcome [13] | outcome [14] | outcome [15] | outcome [16] | Potency [18] | Potency [19]

O=C1NC(=O)C2CC=CCC12 (stereo not given)
inactive: Potency [1] | Potency [3] | Potency [20] | outcome [4] | outcome [17] | outcome [6] | outcome [7] | outcome [9] | outcome [10] | outcome [11] | outcome [12] | outcome [13] | outcome [14] | outcome [15] | outcome [16] | Potency [18] | Potency [19]

CCCCOCCOC(=O)CCCCCCCCC(=O)OCCOCCCC
inactive: Potency [1] | Potency [2] | Potency [3] | outcome [4] | outcome [17] | outcome [6] | outcome [7] | outcome [9] | outcome [10] | outcome [11] | outcome [12] | outcome [13] | outcome [14] | outcome [15]

CN1CCN(c2cc3c(nn2)Oc2ccccc2N3C)CC1
inactive: Potency [1] | Potency [3] | Potency [20] | outcome [4] | Potency [5] | outcome [17] | outcome [8] | outcome [9] | outcome [10] | outcome [11] | outcome [12] | outcome [13] | outcome [14] | outcome [16]

COc1ccc2cc1Oc1cc3c(cc1OC)CC[N+](C)(C)[C@H]3Cc1ccc(cc1)Oc1c(OC)c(OC)cc3c1[C@@H](C2)[N+](C)(C)CC3
inactive: Potency [1] | Potency [2] | Potency [3] | outcome [4] | Potency [5] | outcome [17] | outcome [6] | outcome [7] | outcome [9] | outcome [10] | outcome [11] | outcome [12] | outcome [13] | outcome [14] | outcome [16] | Potency [18] | Potency [19]

CN(C)CCN(C)CCN(C)C
inactive: Potency [1] | Potency [2] | Potency [3] | outcome [4] | outcome [17] | outcome [6] | outcome [8] | outcome [9] | outcome [10] | outcome [11] | outcome [12] | outcome [13] | outcome [14] | outcome [15] | outcome [16] | Potency [18] | Potency [19]

C[C@@H]1CCC[C@H](C)N1
inactive: Potency [1] | Potency [2] | Potency [3] | outcome [4] | Potency [5] | fluorescence, relative to Rose Bengal [17] 0.289% [at 18.6 µM] | fluorescence, % of fluorescein control [6] 0.0643% [at 18.6 µM] | fluorescence, % of fluorescent control [8] 0.0043% [at 18.6 µM] | fluorescence, % of fluorescein [9] -0.0078% [at 18.6 µM] | fluorescence, % of fluorescent control [10] -0.0158% [at 18.6 µM] | activity change [11] 0.0087% [at 18.6 µM] | fluorescence, % of fluorescent control [12] -0.545% [at 18.6 µM] | fluorescence, % of fluorescent control [14] -0.0314% [at 18.6 µM] | fluorescence, % of fluorescein control [15] -0.001% [at 18.6 µM] | fluorescence, % of fluorescent control [16] 0.0179% [at 18.6 µM] | Potency [18] | Potency [19]

CC(C(=O)O)c1cccc(Oc2ccccc2)c1 (stereo not given)
inactive: Potency [1] | Potency [2] | Potency [3] | outcome [4] | Potency [5] | fluorescence, relative to Rose Bengal [17] -0.601% [at 18.6 µM] | fluorescence, % of triamterene [7] 0.0483% [at 18.6 µM] | fluorescence, % of fluorescent control [8] -0.0737% [at 18.6 µM] | fluorescence, % of fluorescein [9] 0.0474% [at 18.6 µM] | fluorescence, % of fluorescent control [10] -0.022% [at 18.6 µM] | activity change [11] 0.0987% [at 18.6 µM] | fluorescence, % of fluorescent control [12] -0.0434% [at 18.6 µM] | fluorescence, % of Rose Bengal [13] 0.647% [at 18.6 µM] | fluorescence, % of fluorescent control [14] -0.0014% [at 18.6 µM] | fluorescence, % of fluorescein control [15] 0.0607% [at 18.6 µM] | fluorescence, % of fluorescent control [16] -0.0143% [at 18.6 µM]

CCC(C)(CN(C)C)OC(=O)c1ccccc1 (stereo not given)
inactive: Potency [1] | Potency [3] | Potency [20] | outcome [4] | Potency [5] | fluorescence, % of fluorescein control [6] -0.164% [at 18.6 µM] | fluorescence, % of triamterene [7] 0.148% [at 18.6 µM] | fluorescence, % of fluorescent control [8] 0.273% [at 18.6 µM] | fluorescence, % of fluorescein [9] -0.0159% [at 18.6 µM] | fluorescence, % of fluorescent control [10] -0.0658% [at 18.6 µM] | activity change [11] -0.158% [at 18.6 µM] | fluorescence, % of fluorescent control [12] -0.827% [at 18.6 µM] | fluorescence, % of Rose Bengal [13] -0.0837% [at 18.6 µM] | fluorescence, % of fluorescent control [14] 0.131% [at 18.6 µM] | fluorescence, % of fluorescein control [15] 0.0276% [at 18.6 µM] | fluorescence, % of fluorescent control [16] -0.0227% [at 18.6 µM] | Potency [18] | Potency [19]

NC(=O)Cc1cccc2ccccc12
inactive: Potency [1] | Potency [3] | Potency [20] | outcome [4] | outcome [17] | outcome [6] | outcome [7] | outcome [9] | outcome [10] | outcome [11] | outcome [12] | outcome [13] | outcome [14] | outcome [16] | Potency [18] | Potency [19]

CCNS(=O)(=O)c1ccc(C)cc1
inactive: Potency [1] | Potency [2] | Potency [3] | outcome [4] | Potency [5] | outcome [7] | outcome [8] | outcome [9] | outcome [10] | outcome [11] | outcome [12] | outcome [13] | outcome [14] | outcome [15] | outcome [16] | Potency [18]
